Sm TGR block – inhibitors of Schistosoma mansoni thioredoxin glutathione reductase. purified TGR, DTNB reduction, TNB absorbance 405 nm. hit rate 3% among 360,000. Potency, µM (top dose mostly 114 µM), most hits filed as inhibitors; further: nearly all actives have a fitted effect of over 60% in size
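First, TGR (20 nM dispensed) and NADPH were mixed with compound. Second, a 15 min room-temperature incubation followed. Third, further NADPH and then DTNB were added to start the reaction. Finally, TNB absorbance was monitored kinetically.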
LmPK inh – inhibitors of Leishmania mexicana pyruvate kinase; Q27686; purified LmPK, Kinase-Glo ATP luminescence, 1 h; Potency, µM (highest dose often 57.5 µM), usual class: inhibitors; hit rate 0.37% among 290,000; AID 1721
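ATP generated from ADP (0.1 mM) and PEP (0.5 mM) by 0.1 nM LmPK over 1 h at room temperature (pH 7.2 imidazole buffer) was detected by coupled luciferase luminescence. Values were normalized to uninhibited and no-enzyme wells.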
TbPYK inhibitor – inhibitors of Trypanosoma brucei pyruvate kinase. Q57TT1. TbPYK enzyme, Kinase-Glo Plus ATP luminescence, 45 min. Potency, µM (series often up to 76.8 µM), usual class: inhibitors. hit rate 0.12% among 410,000. AID 624173; further: nearly all actives have a fitted effect of over 50% in size
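Readout: single end-point luminescence (Kinase-Glo Plus, 10 min). Reaction conditions were TbPYK/substrate plus 130 uM ADP, 45 min at RT, pH 7.2 TEA buffer. No-enzyme wells served as controls, and data were normalized before concentration-response fitting.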
Shiga inhibitor – inhibitors of Shiga toxin in Vero cells | hit rate 9.2% among 290,000 | inhibition, % at 38.7 µM | Vero cells, Shiga toxin protein synthesis inhibition reporter; in the data active means inhibition mostly above about 28%, no sharp cut-off; inactive means mostly below about 43%
Giardia FBPA inh – inhibitors of Giardia lamblia fructose-1,6-bisphosphate aldolase. hit rate 0.71% among 290,000. Potency, µM (highest dose often 59.6 µM), most hits filed as inhibitors. AID 2451. purified Giardia FBPA. A8B2U2; further: nearly all actives have a fitted effect of over 55% in size
Target sequence (A8B2U2 whole entry, looked up): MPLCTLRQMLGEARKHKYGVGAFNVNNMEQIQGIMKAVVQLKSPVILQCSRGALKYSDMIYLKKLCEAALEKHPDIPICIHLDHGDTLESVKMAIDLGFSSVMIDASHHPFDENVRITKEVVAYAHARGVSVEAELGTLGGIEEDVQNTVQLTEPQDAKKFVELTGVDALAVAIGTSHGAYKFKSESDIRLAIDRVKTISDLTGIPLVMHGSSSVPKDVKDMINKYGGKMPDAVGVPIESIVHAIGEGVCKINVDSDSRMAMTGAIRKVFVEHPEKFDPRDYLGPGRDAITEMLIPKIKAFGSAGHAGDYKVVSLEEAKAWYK
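Giardia FBPA (40 nM reagent) was preincubated 10 min at RT with compound (up to 57.5 uM final), then substrate plus GAPDH/TPI/NAD/arsenate coupling system with diaphorase/resazurin was added; resorufin fluorescence (525/598 nm) was read after 20 min.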
CHX counter – affects cycloheximide protein synthesis inhibition readout, counter-screen | AID 2314 | cell reporter, cycloheximide protein synthesis inhibition counterscreen | hit rate 12% among 300,000 | max response, %; in the data active means max response mostly above about 13%, no sharp cut-off; inactive means mostly below about 14%; further: read at 38.3 µM for the half of the compounds with a filed dose
Hits are given with their value; 0 = inactive; ? = inconclusive; - = not tested or not shown; ! = a repeat was not active; [ ] = dose if it differs, or a comment. Only a selection was taken, and hits are over-represented in it overall. Unless noted, the call rests on the fitted dose curve; in most records, active means well fitted curve in the direction sought with a large enough effect; inconclusive means small, poorly fitted or top-dose-only effect, or another doubt; inactive means no such curve, though single readings can be large; an effect the other way counts as inactive or inconclusive.

SMILES	Sm TGR block	LmPK inh	TbPYK inhibitor	Shiga inhibitor	Giardia FBPA inh	CHX counter
COc1ccc(CN(C)C(=O)Cc2c[nH]c3ccccc23)cc1	0	0	0	0	0	0
CCOC(=O)C1=C(C)Nc2ccccc2N=C1NC(=O)c1cc(C)on1	0	-	0	-	-	-
O=C(Nc1ccc(Cl)cc1)NC1CCCC1Cc1ccco1 (stereo not given)	45µM	0	0	47	0	41
O=c1cc(-c2ccco2)nc(SCc2cccc(Cl)c2)[nH]1	?	0	0	-	0	0
COC(=O)c1ccc(C(=O)OCc2nc3cc4ccccc4cc3[nH]2)cc1	0	0	0	14	0	29
CCOC(=O)CNC1CC(=O)N(c2ccc(Br)cc2)C1=O (stereo not given)	10µM	0	0	0	0	0
COc1ccc(C(O)(C(=O)NNc2ccc(C)cc2)c2cccs2)cc1 (stereo not given)	0	0	0	0	0	0
O=C(Nc1ccc(O)cc1)N1CCOCC1	0	0	0	0	0	0
O=C(CN1CCCCC1)Nc1nnc(-c2ccc([N+](=O)[O-])cc2)s1	0	0	0	0	0	21
COc1ccc2oc(=O)c(-c3csc(Nc4cccc(O)c4)n3)cc2c1	0	0	0	58.4	0	47.8
O=C(CN1CCC(n2nnc3cc(F)ccc32)CC1)NCc1ccco1	45µM	0	0	0	?	0
CC(C)NC(=O)CSc1nccc(-c2cccs2)n1	0	0	0	0	0	0
Cc1ccc(SCC(=O)NN2C(=O)c3ccccc3C2=O)cc1	-	0	0	0	0	0
CC1CCCCN1C(=O)C1CC(c2ccc(F)cc2)=NO1 (stereo not given)	0	0	0	90	0	59
Cc1cccc(-c2cc3nc4c(c(N5CCOCC5)n3n2)CCCC4)c1	0	0	0	73	0	32
Cc1nc(NCc2cccnc2)c2c3c(sc2n1)CCCC3	0	0	0	0	0	0
Cc1cccc(NC(=O)NC2CCCCCCC2)c1	0	0	0	93	-	41
CCOc1ccc(OCc2cccc(C(=O)Nc3ccc(CN4CCCCC4)cc3)c2)cc1	0	0	0	86.9	0	121.6
CCCN1C(=O)c2cc(C(=O)NC3CCCCCC3)ccc2C1O (stereo not given)	0	0	0	41	0	34
COc1cccc(CNC(=O)[C@@H]2CCCN2C(=O)[C@@H]2CCCN2C(=O)c2cccs2)c1	-	-	0	-	-	-
Cc1cccc(C(=O)Nc2nnc(S(=O)(=O)N(C)c3ccccc3C)s2)c1	0	-	0	-	-	-
O=[N+]([O-])c1ccccc1N/N=C1\CC2CC=CC12 (stereo not given)	0	0	0	108	0	31
CN1CCc2c(sc3c2C(=O)NC(c2ccco2)N3)C1 (stereo not given)	0	0	0	0	?	0
Cc1sc(NC(=O)CSc2n[nH]c(N)n2)c(C#N)c1C	-	-	0	-	-	-
CC1CN(C(=O)CSc2nnc(-c3ccc(Cl)cc3)n2C)CC(C)O1 (stereo not given)	0	0	0	0	0	20.1
SMILES	Sm TGR block	LmPK inh	TbPYK inhibitor	Shiga inhibitor	Giardia FBPA inh	CHX counter
O=C(Nc1nnc(S(=O)(=O)N2CCOCC2)s1)c1ccccc1Cl	?	0	0	0	?	0
CCCS(=O)(=O)c1nc(S(=O)(=O)c2ccc(C)cc2)c(NC)s1	0	-	0	-	-	-
Nc1nonc1-n1nnc(C(=O)N/N=C/c2c(Cl)cccc2Cl)c1CSC1=NCCS1	0	0	0	0	0	0
COc1ccc(N(C)S(=O)(=O)c2cccc(C(=O)NC3CCC(C)CC3)c2)cc1 (stereo not given)	0	0	0	0	0	16
Cc1cc(C)cc(N=c2c([N+](=O)[O-])nn(-c3ccc4c(c3)OCCO4)n2O)c1	0	0	0	0	0	17
CCC12CN3CC(C)(CN(C1)C3c1c[nH]c3ccc(OC)cc13)C2=O (stereo not given)	0	-	0	-	-	-
Cc1ccccc1NC(=O)CSc1nc(-c2ccccc2)cn1-c1ccccc1F	0	-	0	-	-	-
Cc1cccc(N2CCN(C(=O)c3cc4c(=O)[nH]c5ccc(C)cc5c4s3)CC2C)c1 (stereo not given)	0	-	0	-	-	-
CCOc1ccccc1NS(=O)(=O)c1ccc2oc(=O)c3ncn(C)c3c2c1	0	-	0	-	-	-
CC(C)=CCC1=C(O)c2ccccc2C(=O)C1=O	-	-	-	-	1.12µM	-
CCOc1ccc(CNC(=O)C2=Cc3cc(Br)ccc3OC2)cc1OC	0	-	0	-	-	-
O=C(Cc1ccc(Br)cc1)Nc1cccc(S(=O)(=O)N2CCOCC2)c1	0	-	0	-	-	-
CN1CCN(C(CNC(=O)c2c(F)cccc2F)c2ccc3c(c2)OCO3)CC1 (stereo not given)	0	-	0	-	-	-
Cc1cccc(OCCCOc2cccc3cccnc23)c1C	0	0	0	0	-	21
COc1ccc(/C=C/C(=O)Oc2cccc(/C=N/NC(=O)COc3c(C)cccc3C)c2)cc1	0	0	0	105	0	53
CN(Cc1ccccc1)C(=O)[C@@H]1CCCN1C(=O)[C@@H]1CCCN1C(=O)c1ccccc1	-	-	0	-	-	-
c1ccc(OCCCN2CCCC2)cc1	0	0	0	0	?	0
CC(C)Cn1c(=O)c2ccccc2n2c(CCC(=O)NC(C)c3ccccc3)nnc12 (stereo not given)	0	-	0	-	-	-
Cn1ccc(C(=O)NC(=S)N2CCSCC2)n1	0	0	0	0	?	12
Cc1ccccc1-c1nccc(NCCN2CCOCC2)n1	-	-	-	-	0	-
Cc1cc(NC(=O)Nc2ccccc2Cl)no1	0	0	0	64	0	27
Nc1c(C(=O)Nc2cccc(F)c2)nnn1-c1ccc2c(c1)OCCO2	0	0	0	70	0	20
COc1ccccc1/C=C/C=N/NC(=O)c1cc(-c2ccco2)[nH]n1	7.1µM	0	0	0	0	0
O=C(Nc1ccc(C(=O)N2CCN(c3cccc(Cl)c3)CC2)cc1)c1nsc2ccccc12	0	-	0	-	-	-
COc1ccc(-n2c(COc3cccc4ccccc34)nnc2SCC(=O)NCc2ccco2)cc1	0	0	0	0	0	25.3
O=C1CSC(c2ccccn2)N1c1ccc(C(F)(F)F)cc1 (stereo not given)	0	0	0	0	0	0

Screens (PubChem)
